Each structure is given as a SMILES string.

This experiment relates to Sonic hedgehog protein (Shh). Put plainly: Sonic hedgehog microarray binding compounds – biochemical, small-molecule microarray, 635/667 nm fluorescence, primary screen (AID 1151).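 Note: Shh protein binding to compounds spotted on small-molecule microarray slides; score combines spot fluorescence intensity with signal-to-noise across triplicate slides.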 The note with it: 635 nm fluorescence, higher = more signal.
Regarding `C=C(C)C1C(=C)CN([C@H](CO)c2ccccc2)C1=O` (stereo not given in full), the composite z-score was 1.28.

`COc1ccc(C(O)C2C=CC3C(=O)N(c4ccccc4)C(=O)C3N2Nc2ccccc2F)cc1OCc1ccccc1` (stereo not given) came in with a composite z-score of -0.876.

`COCCCNC(=O)[C@@]1(Cc2ccccc2)N=C(c2ccc(OCCCO)cc2)O[C@H]1c1ccccc1` registered a composite z-score of 0.0157.

As for `CC(C)C(CO)N1C(=O)[C@@H]2[C@H]3C(=O)OCC=C[C@H]3OC23C=CCN(C(C)C)C(=O)[C@@H]13` (stereo not given in full), the composite z-score stood at 0.841.

In turn, `[N-]=[N+]=Nc1ccccc1[C@H]1OC(c2ccc(OCCCO)cc2)=N[C@@]1(Cc1ccccc1)C(=O)O` returned a composite z-score of 1.07.

`Cc1ccc(S[C@]2(C(=O)NC(C)C)CC(=O)N(Cc3ccccc3Cl)[C@@H]2c2ccc(CO)cc2I)cc1` gave a composite z-score of -0.008.

`CN(C)CCCCCCNC(=O)[C@@H]1C[C@@H]2C(=O)N[C@@H](CCCCN)C(=O)N2[C@@H]1c1cccc(OCCO)c1`: the composite z-score stood at 1.92.

`CC(C)(C)OC(=O)CC[C@]12N=C(c3ccc(OCCCO)cc3)O[C@H]1c1ccccc1N(CCS(=O)(=O)c1ccccc1)C2=O` returned a composite z-score of 1.2.

Compound `COCCn1c(C(=O)N2CCCC2)cc2c1C[C@H]1CN(C(=O)c3ccccc3)[C@@](Cc3ccc(F)cc3)(C(=O)OC)[C@@H]21` showed a composite z-score of -0.554.

With `CC1CC/C=C\[C@H]2OC34C=CCN(C(C)(C)C)C(=O)[C@H]3N(CCCCCCO)C(=O)[C@@H]4C2C(=O)O1` (stereo not given in full), the composite z-score is 0.611.

In turn, `COCCOC(=O)N1C(=O)[C@@]2(c3cc(C#Cc4ccc(OC)cc4)ccc31)[C@H](C(N)=O)[C@H]1C(=O)O[C@H](c3ccccc3)[C@H](c3ccccc3)N1[C@@H]2c1ccccc1OCCO` displayed a composite z-score of 1.66.

Take `O=C1OCCC/C=C\[C@H]2OC34C=CCN(c5ccc6ccccc6c5)C(=O)[C@H]3N(CCCCCCO)C(=O)[C@@H]4C12` (stereo not given in full): the composite z-score is -0.0305.

Turning to `COc1ccc([C@H]2C[C@H]3C(Br)=C[C@@H]2C(=O)[C@]32CO2)cc1`, the composite z-score worked out at 0.311.

The compound `COCCOC(=O)N1C(=O)[C@@]2(c3cc(C#CCCO)ccc31)[C@H](c1ccc(OCCO)cc1)N1[C@H](c3ccccc3)[C@H](c3ccccc3)OC(=O)[C@H]1[C@@H]2C(=O)N1CCN(c2ncccn2)CC1` displayed a composite z-score of 1.43.

As for `Cc1ccc(C(C)CC(O)C2C=CC3C(=O)N(C)C(=O)C3N2NC(=O)OC(C)(C)C)o1` (stereo not given), the composite z-score was determined as 0.245.

The compound `C=CC[C@@]1(C(=O)N(C)C)N=C(c2ccc(OCCCO)cc2)O[C@@H]1c1ccccc1N=[N+]=[N-]` came in with a composite z-score of 0.264.

`COCCOC(=O)N1C(=O)[C@@]2(c3cc(C#CCCO)ccc31)[C@H](C(=O)Nc1nc3ccccc3s1)[C@H]1C(=O)O[C@H](c3ccccc3)[C@H](c3ccccc3)N1[C@@H]2c1ccc(OCCO)cc1` came in with a composite z-score of 1.56.

Take `O=C(c1ccccc1)N1Cc2ccccc2[C@@H]2OC(c3ccc(OCCCO)cc3)=N[C@]2(Cc2ccccc2)C1=O`: the composite z-score turned out to be 1.33.

For the compound `NCCCCCNC(=O)[C@@H]1C[C@@H]2C(=O)N[C@@H](Cc3ccccc3)C(=O)N2[C@@H]1c1cccc(OCCO)c1`, the composite z-score is 0.867.

On to `COc1ccc([C@H]2OC[C@@H]3CC4(CC=CC4)C(=O)N32)cc1`, for which the composite z-score turned out to be 1.92.

Compound `CN1C(=O)C2C=CC(C(O)Cc3ccccc3)N(Nc3ccccc3)C2C1=O` (stereo not given) showed a composite z-score of -0.52.

Take `[N-]=[N+]=NCc1ccccc1[C@@H]1OC(c2ccc(OCCCO)cc2)=N[C@]1(Cc1ccccc1N=[N+]=[N-])C(=O)N1CCOCC1`: the composite z-score was -0.284.

With `COc1ccc(CCNC(=O)[C@@]2(Sc3ccc(C)cc3)CC(=O)N(C3CCCCC3)[C@@H]2c2ccc(CO)cc2I)cc1`, the composite z-score is 0.855.

In turn, `[N-]=[N+]=NCc1ccccc1[C@@H]1OC(c2ccc(OCCCO)cc2)=N[C@]1(CCS(=O)(=O)c1ccccc1)C(=O)NCc1ccccc1` registered a composite z-score of 1.4.

As to `O=C1OCC=C[C@H]2OC34C=CCN(CCN5CCOCC5)C(=O)[C@H]3N(CCCO)C(=O)[C@@H]4[C@@H]12` (stereo not given in full), the composite z-score is 1.

Compound `CCc1oc(CC[C@@H](CO)NC(=O)NCCn2cc(C3(O)CCCCC3)nn2)c(C(=O)OC)c1C(=O)OC` yielded a composite z-score of 2.09.

On to `COC(=O)[C@@]1(Cc2ccc(F)cc2)[C@H]2c3cc(C(=O)N(C)C)n(Cc4nc5ccccc5[nH]4)c3C[C@H]2CN1C(=O)c1ccccc1`, for which the composite z-score is -0.586.

`COc1ccc(CCN2C(=O)[C@@]3(c4ccc([N+](=O)[O-])cc4)CC(=O)N(C4CCCCC4)[C@@H]3c3ccc(CO)cc32)cc1` came in with a composite z-score of 1.19.

For `O=C(O)[C@@]1(CCS(=O)(=O)c2ccccc2)COC(c2ccc(OCCCO)cc2)=N1`, the composite z-score is -1.03.

In turn, `CC(C)C[C@@H]1NC(=O)[C@H]2C[C@@H](C(=O)NCCCCCCN)[C@@H](c3ccc(O)cc3)N2C1=O` yielded a composite z-score of 0.553.

These data come from PubChem BioAssay.
